Experimental findings from PubChem BioAssay (EPA / NIEHS) are described below.

A word on the AC50: it is the concentration at which the activity in the assay is half-maximal.

A short description of experiment [1]: CCTE_Harrill_HTTr_Viability_MCF7: CCTE's 6-hour Cell Viability Assessment for the High-Throughput Transcriptomics (HTTr) Platform, in MCF-7 cells cultured in DMEM + 10% fetal bovine serum, Harrill Lab (AID 2284010). The gist of the method: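 PI exclusion, high-content imaging; 8-pt dilution series, 6 h exposure; bidirectional fit vs DMSO (neg. ctrl/baseline); gain of signal = loss of membrane integrity.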

The nature of experiment [2]: CCTE_Harrill_HTTr_CellCount_MCF7: CCTE's Cell Proliferation Assessment for the High-Throughput Transcriptomics (HTTr) Platform, Harrill Lab (AID 2284012; active means hit-call score of the fitted dose curve at least 0.9, where 1 is the maximum;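 further: count of Hoechst-stained nuclei per well by high-content imaging in MCF-7 cells; cells exposed to compound for six hours; intended direction is loss of nuclei count meaning fewer cells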). The gist of the method: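 Readout: Hoechst nuclear count by high-content imaging. MCF-7, 8-point dilution series, 6 h exposure. Bidirectional fit vs DMSO baseline.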
The nature of experiment [3]: CCTE_Harrill_HTTr_Apoptosis_MCF7: CCTE's 6-hour Apoptosis Assessment for the High-Throughput Transcriptomics (HTTr) Platform, in MCF-7 cells cultured in DMEM + 10% fetal bovine serum, Harrill Lab (AID 2284011). The gist of the method: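 MCF-7 cells in DMEM + 10% FBS exposed 6 h to chemicals over an eight-point dilution series. Caspase-3/7 activation imaged by high-content CellEvent Green staining; fitted bidirectionally versus DMSO.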

A short description of experiment [4]: CCTE_Deisenroth_AIME_384WELL_CTox_Active: Cytotoxicity Assessment (CTOX) in CCTE's 384-well Estrogen Receptor Transactivation Assay with AIME metabolic competence (metabolism positive), Deisenroth Lab (AID 2284037; active means hit-call score of the fitted dose curve at least 0.9, where 1 is the maximum;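 further: chemicals first conditioned 2 h by alginate-bound induced rat liver S9 before cells; activity means signal loss indicating cell death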). Summed up: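 Cytotoxicity in VM7Luc4E2 breast cells, 24 hour, measured as protease-substrate fluorescence loss, after 2-hour metabolic conditioning with induced rat hepatic S9 in alginate microspheres. Concentrations 0.002 - 200 uM, 10 points, bidirectional fitting.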

For experiment [5], the target named is Estrogen receptor (Homo sapiens) (UniProt P03372). Kind of experiment: CCTE_Deisenroth_AIME_384WELL_LUC_Active: CCTE's 384-well Estrogen Receptor Transactivation Assay with AIME metabolic competence (ERTA luciferase; metabolism positive), Deisenroth Lab (AID 2284030; active means hit-call score of the fitted dose curve at least 0.9, where 1 is the maximum). The gist of the method:
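Chemicals (10-point, 0.002-200 uM) were first incubated 2 hours with alginate-immobilized induced male Sprague Dawley rat liver S9. The conditioned medium was then applied to VM7Luc4E2 cells for 24 hours, with ER luciferase induction read by luminescence relative to 17beta-estradiol.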

Experiment [6] can be described thus: CCTE_Shafer_MEA_dev_firing_rate_mean: CCTE's Neural Network Formation Assay for Mean Firing Rate, Shafer Lab (AID 2284031).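 Further: curve fitted for loss of firing so AC50 reflects decreased mean firing rate.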 Summed up: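 Read-out: spike count/recording length, averaged over active electrodes, then AUC across days 5, 7, 9, 12. Rat cortical cultures on MEA; continuous 12-day exposure, media and treatment renewed DIV 5, 9; DMSO baseline.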
Experiment [7] in a line: CCTE_Shafer_MEA_dev_per_burst_spike_percent: CCTE's Neural Network Formation Assay for Percent of Spikes in a Burst, Shafer Lab (AID 2284032).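 Further: fitted as a decrease in burst spike percentage below DMSO baseline.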 Summed up:
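Value is trapezoidal AUC over recordings on days 5, 7, 9 and 12 of the well-mean fraction of spikes falling in single-electrode bursts; rat cortical cultures exposed continuously from plating, treatment renewed DIV 5 and 9, fitted downward against DMSO.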

Each structure is given as a SMILES string. Where “and” joins values, the source holds several entries; their conditions need not be identical. Equal entries are not always repeated. Results filed as inconclusive are left out. Calls of active or inactive are those of the source. How the source made its calls, unless noted: active means hit-call score of the fitted dose curve at least 0.9, where 1 is the maximum; inactive means score below 0.9.

Estrogen receptor (Homo sapiens), sequence (P03372 whole entry, looked up): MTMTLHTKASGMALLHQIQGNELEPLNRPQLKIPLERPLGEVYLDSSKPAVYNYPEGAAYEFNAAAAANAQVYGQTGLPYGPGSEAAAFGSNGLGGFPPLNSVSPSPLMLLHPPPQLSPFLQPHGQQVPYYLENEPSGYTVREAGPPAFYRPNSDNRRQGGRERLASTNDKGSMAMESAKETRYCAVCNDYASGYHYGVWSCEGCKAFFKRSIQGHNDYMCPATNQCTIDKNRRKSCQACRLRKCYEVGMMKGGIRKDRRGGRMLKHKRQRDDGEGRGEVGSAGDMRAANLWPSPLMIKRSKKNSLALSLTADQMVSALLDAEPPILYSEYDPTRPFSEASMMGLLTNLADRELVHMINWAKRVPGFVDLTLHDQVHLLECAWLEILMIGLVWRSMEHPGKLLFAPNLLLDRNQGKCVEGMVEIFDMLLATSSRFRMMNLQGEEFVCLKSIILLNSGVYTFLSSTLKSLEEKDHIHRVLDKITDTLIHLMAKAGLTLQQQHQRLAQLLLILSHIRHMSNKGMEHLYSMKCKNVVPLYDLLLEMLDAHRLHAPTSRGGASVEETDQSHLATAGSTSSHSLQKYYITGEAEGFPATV

As to `O=C(NC(=O)c1c(F)cccc1F)Nc1ccc(Cl)cc1`, the outcome in experiment [1] and in experiment [2] was inactive.
For the compound `N#CCCC(Br)(C#N)CBr` (configuration not stated), the result in experiment [1], in experiment [3] and in experiment [2] was inactive.
Regarding `Nc1ncn[nH]1`, the outcome in experiment [1], in experiment [3], in experiment [2] and in experiment [4] was inactive.
Consider `N#CS`, for which the outcome in experiment [1], in experiment [3] and in experiment [4] was inactive.
Turning to `Nc1nc(N)nc(Cl)n1`, the outcome in experiment [1] and in experiment [3] was inactive.
Turning to `CC(C=O)Cc1ccc2c(c1)OCO2` (configuration not stated), the result in experiment [1], in experiment [3] and in experiment [2] was inactive.
Regarding `CCCCCCCCCCCCCCC(Br)C(=O)O` (configuration not stated), the outcome in experiment [1] and in experiment [3] was inactive.
Take `Cc1cc(SCc2sc(-c3ccc(C(F)(F)F)c(F)c3)nc2C)ccc1OCC(=O)O`: the outcome in experiment [1], in experiment [3] and in experiment [2] was inactive.
In the case of `C[C@]12CC[C@@H](O)C[C@@H]1CC[C@@H]1[C@@H]2CC[C@]2(C)C(=O)CC[C@@H]12`, the result in experiment [1] and in experiment [3] was inactive.
As for `O=[N+]([O-])c1ccccc1O`, the result in experiment [1], in experiment [3] and in experiment [2] was inactive.
Take `COCCl`: the result in experiment [1], in experiment [3] and in experiment [2] was inactive.
In the case of `CCC[CH2][Sn]([Cl])([Cl])[CH2]CCC`, the outcome in experiment [1], in experiment [3] and in experiment [2] was inactive. The AC50 in experiment [4] is 13.6 µM (active).
Consider `O=NN1CCOCC1`, for which the result in experiment [1] and in experiment [3] was inactive.
With `OCCN(CCO)CCO`, the result in experiment [1], in experiment [3] and in experiment [2] was inactive.
As for `CCOP(=S)(OCC)O/N=C(\C#N)c1ccccc1`, the result in experiment [1], in experiment [3] and in experiment [2] was inactive.
For the compound `CN(C1CCCCC1)C1CCCCC1`, the result in experiment [1] and in experiment [3] was inactive.
For the compound `CC(C)N(C(=O)CCl)c1ccccc1`, the outcome in experiment [1], in experiment [3] and in experiment [2] was inactive.
With `CCCSP(=S)(OCC)Oc1ccc(Cl)cc1Cl` (configuration not stated), the outcome in experiment [1], in experiment [3] and in experiment [2] was inactive.
On to `O=C(O)COc1ccc(Cl)cc1`, for which the outcome in experiment [1], in experiment [3], in experiment [2] and in experiment [5] was inactive.
As for `Clc1cccc(Cl)c1`, the outcome in experiment [1], in experiment [3] and in experiment [2] was inactive.
Consider `CCOCn1c(-c2ccc(Cl)cc2)c(C#N)c(Br)c1C(F)(F)F`, for which the outcome in experiment [1], in experiment [3] and in experiment [2] was inactive. Also, the AC50 in experiment [6] is 3.01 µM (active); in experiment [7] it was 6.04 µM (active).
Turning to `C1CCC(C2CCCCC2)CC1`, the outcome in experiment [1], in experiment [3] and in experiment [2] was inactive.
Turning to `O=[N+]([O-])c1ccc(Cl)c([N+](=O)[O-])c1`, in experiment [1], the AC50 is 67.7 µM (active) and 56.9 µM (active). Moreover, the outcome in experiment [3] and in experiment [2] was inactive.
For the compound `Brc1ccc(Br)cc1`, the outcome in experiment [1], in experiment [3] and in experiment [2] was inactive.
Consider `CCOC(=O)OC1=C(c2cc(C)ccc2C)C(=O)NC12CCC(OC)CC2` (configuration not stated), for which the outcome in experiment [1], in experiment [3] and in experiment [2] was inactive.
As for `O=C(N[C@H]1CN2CCC1CC2)c1ccc2c(c1)OCCO2`, the outcome in experiment [1] and in experiment [3] was inactive.
`Cc1cc(C(C)(C)c2ccc(O)c(C)c2)ccc1O`: the outcome in experiment [1], in experiment [3] and in experiment [2] was inactive.
As to `CCOC(=O)CCN(SN(C)C(=O)Oc1cccc2c1OC(C)(C)C2)C(C)C`, the outcome in experiment [1], in experiment [3] and in experiment [2] was inactive.
Regarding `Clc1cnc(Oc2ccc(Oc3ncc(Cl)cc3Cl)cc2)c(Cl)c1`, the result in experiment [1], in experiment [3] and in experiment [2] was inactive.
For the compound `O=S1(=O)OC(c2cc(Br)c(O)c(Br)c2)(c2cc(Br)c(O)c(Br)c2)c2ccccc21`, the result in experiment [1], in experiment [3] and in experiment [2] was inactive. Besides, in experiment [4], the AC50 is 160 µM (active).
On to `O=C1C=CC(=O)c2ccccc21`, for which the figures for the AC50 in experiment [1], in experiment [3] and in experiment [2] were 69.1 µM (active), 60.4 µM (active) and 76.2 µM (active), respectively.
